# Laboratory results taken from PubChem BioAssay (Tox21).
# Values joined by “and” are separate entries in the source; they are usually repeats but may differ in a detail not shown here. Equal values may be shown once. Records with an inconclusive call do not appear. Active and inactive are the calls of the source. The call rests on the fitted dose curve; in most records, active means well fitted cell-killing curve with a large enough effect in the repeat runs; inconclusive means weak or mixed curves, or effect the other way; inactive means no such curve, though single readings can be large or run the other way.
# Assay: qHTS assay for identifying genotoxic compounds that show differential cytotoxicity against isogenic chicken DT40 cell lines with known DNA damage response pathways - Rev3 mutant cell line (AID 743014); further: nearly all actives have a fitted effect of over 55% in size
# Conditions: chicken DT40 Rev3-/- viability, CellTiter-Glo, 40 h; series mostly up to 68.4 µM
# Potency means the concentration at half of the fitted maximal effect.
row,SMILES,Potency
1,CNc1ccc(O)cc1,6.1 µM (active)
2,CCCCCCCCCCCC[N+](C)(C)CCCCCCCCCCCC,3.86 µM (active)
3,CC(=O)S[C@@H]1CC2=CC(=O)CC[C@]2(C)[C@H]2CC[C@@]3(C)[C@@H](CC[C@@]34CCC(=O)O4)[C@H]12,9.44 µM (active) and 6.11 µM (active)
4,O=C(OC[C@H]1O[C@@H](OC(=O)c2cc(O)c(O)c(OC(=O)c3cc(O)c(O)c(O)c3)c2)[C@H](OC(=O)c2cc(O)c(O)c(OC(=O)c3cc(O)c(O)c(O)c3)c2)[C@@H](OC(=O)c2cc(O)c(O)c(OC(=O)c3cc(O)c(O)c(O)c3)c2)[C@@H]1OC(=O)c1cc(O)c(O)c(OC(=O)c2cc(O)c(O)c(O)c2)c1)c1cc(O)c(O)c(OC(=O)c2cc(O)c(O)c(O)c2)c1,10.6 µM (active) and 16.5 µM (active)
5,CO[Si](CCCNc1ccccc1)(OC)OC,15.4 µM (active)
6,S=c1[nH]c2ccccc2s1,29.8 µM (active) and 66.6 µM (active)
7,Cc1cccc(S(=O)(=O)O)c1C,inactive
8,O=[N+]([O-])c1cc([N+](=O)[O-])c2ccc(S(=O)(=O)O)cc2c1O,inactive
9,CCOC(=O)O[C@H](C)OC(=O)c1ccc2c(c1)cc(C(=O)NC1CCN(C(C)C)CC1)n2Cc1cc(-c2ccc(Cl)s2)on1,11.4 µM (active)
10,CCCCCCCCCCCCCCCC[N+](C)(C)CCN(Cc1ccc(OC)cc1)c1ncccn1,2.02 µM (active)
11,O=C(Oc1cccc2cccnc12)c1ccccc1,2.98 µM (active)
12,OCCN(CCO)c1nc(N2CCCCC2)c2nc(N(CCO)CCO)nc(N3CCCCC3)c2n1,9.44 µM (active)
